# Assay results: ChEMBL document CHEMBL3988442, “University of Dundee, Small-Polar-MMV Screening Library” (2021)
# Among all 53,000 compounds or so, about 900 (1.7%) showed an effect of 50% or more. This excerpt belongs to a sample that is enriched for strong results.
# Test system: Mycobacterium tuberculosis
# Test: Cornell - Phenotypic assay to identify agents that inhibit growth of Mycobacterium tuberculosis
# Type: functional
# Set-up: scale not given: direction of the effect not stated beside the values
# Details: 10 mM as filed; unlikely as a test dose
row,Compound,Percent Effect
1,CCn1ccnc1CN1CCN(C(C)C(=O)N2CCCC2)CC1 (stereo unspecified),-13%
2,Cc1ccc2c(c1)C1(CCNCC1)CN2C(=O)CN(C)C.O=C(O)C(F)(F)F.O=C(O)C(F)(F)F,0.8832%
3,Cc1nn(C)c(N(C)C)c1CNC(C)Cc1c(F)cccc1F (stereo unspecified),29.42%
4,CCc1noc(CNc2ccc(C(=O)N3CCCC3)cc2C)n1,-69.23%
5,CNc1ccc(C2CN(c3cc(C)ncn3)CCO2)nc1 (stereo unspecified),34.11%
6,Cn1nc2c(c1NC(=O)c1cccs1)CCC2,1.253%
7,O=C(NCC(O)c1ccccc1)Nc1cccs1 (stereo unspecified),59.31%
8,CCOC(=O)c1n[nH]cc1-c1cncn1CC(C)n1nc(C)cc1C (stereo unspecified),-15.99%
9,Cc1cccc(OC2CCN(c3ccc(C#N)cn3)CC2)n1,4.434%
10,CC(C)c1nnc(CN(C)C(c2ccccc2)c2ccc(F)cc2)o1 (stereo unspecified),32.65%
11,Cc1cnn(CCNCc2csc(COc3ccccc3)n2)c1,79.25%
12,CCCc1nc(N2CCN(CC)CC2)c2c(n1)c(C)nn2CC,19.74%
13,O=C(NC1CC1)[C@H]1CN(Cc2ccccc2)C[C@@H]1C(=O)c1ccccc1,30.86%
14,O=C1CCC(c2nc(C3CCN(C(=O)Cc4cccs4)CC3)no2)N1 (stereo unspecified),57.39%
15,Fc1ccccc1-c1cccc(C2CCCN(C3CCOCC3)C2)n1 (stereo unspecified),36.89%
16,CCOC(=O)COc1cccc(NC(=O)C2COCCO2)c1 (stereo unspecified),12.18%
17,CCn1cnnc1C1CCN(C(=O)c2ccc(OC(C)C)nc2)CC1,22.89%
18,Cc1csc(CNc2nc3c(s2)c(C)nn3C)n1,21.44%
19,c1ccc(-c2cc(CN3C[C@@H]4CC[C@H](C3)N(CC3CCC3)C4)on2)cc1,96.75%
20,Cc1noc(Cl)c1CC(=O)N1CCCC1Cn1cccn1 (stereo unspecified),17.08%
21,Cn1cccc1C(O)CNS(=O)(=O)Cc1ccccc1 (stereo unspecified),-41.72%
22,Cn1cc(S(=O)(=O)NCC(C)(O)c2ccsc2)cn1 (stereo unspecified),-58.46%
23,CC(C)C(NC(=O)c1nc(N2CCOCC2)ncc1Cl)c1cccs1 (stereo unspecified),19.79%
24,Nc1nnc(CCNC(=O)c2cccc(C3CCCNC3)c2)s1 (stereo unspecified),4.454%
25,CO[C@H]1CCN(c2nnc(C)s2)C[C@@H]1Cc1cccc(C)c1.O=C(O)C(F)(F)F,15.98%
26,O=C1NC[C@]2(CC[C@@H](C(=O)N3CCCC(O)C3)CC2)Oc2ccccc21 (stereo partly specified),-1.738%

row,Compound,Percent Effect
1,O=C(Cn1cc(Cl)cn1)NCCN1CCC(O)(c2ccc(F)cc2)CC1,36.23%
2,COCCNS(=O)(=O)c1ccc(CNc2ncccc2C#N)cc1,9.617%
3,N#CCCN(CCC#N)C(=O)CN1CCCC1Cc1cccc(F)c1 (stereo unspecified),5.513%
4,Cc1cc(CN2CCCC2)cc(Oc2nc(C)cnc2C)c1,-0.05473%
5,CCN(CC)C(=O)CCc1c(C)nc2cc(O)nn2c1C,7.759%
6,Cc1cccc(C)c1NC(=O)CC(CN1CCN(C)CC1)C(=O)O (stereo unspecified),68.43%
7,CN1CC[C@]2(CN(CC3CC3)C[C@H]2c2ccccc2)C1=O,-29.63%
8,Br.Cc1ccccc1OC1CCN(CC(=O)Nc2cnn(C)c2C)CC1,6.171%
9,CN(C)C(=O)CN1C[C@H]2CN(Cc3cccc(F)c3)C(=O)[C@H]2C1.O=C(O)C(F)(F)F,15.1%
10,COc1ccccc1CNC(=O)C1=NN(c2ccc(C)cc2)C(=O)CN1,59.16%
11,COc1ccc(NC(=O)CCc2c(C)nc3cc(O)nn3c2C)cn1,65.23%
12,COc1ccc2c(c1)CN(c1nc(C)cc(C)n1)CC2,63.12%
13,O=C(NCCO)Nc1cnc2cc(Cl)ccc2c1O,103.7%
14,CC(=O)c1nn(-c2ccccc2Cl)c(C)c1C(C)=O,14.3%
15,Cc1nnc(C2Cc3ccccc3CN2Cc2ncc(Cl)n2C)o1 (stereo unspecified),-18.28%
16,Cc1ccc(-c2cc(C(=O)NCCC3=CCCCC3)[nH]n2)o1,52.86%
17,COCCO[C@@H]1CCN(C(=O)c2ccnnc2)[C@H]1Cc1cnn(C)c1,2.018%
18,Cc1nn(C)c2nc(NC3CCNCC3)sc12,23.18%
19,Cc1nc2c(c(NCc3cnc4c(c3)CCC4)n1)CNC2,4.431%
20,OCCn1nnnc1Cc1ccc(Br)cc1,32.76%
21,O=C(NCCc1ccccc1)NCCN1CCC(c2cccs2)CC1,45.08%
22,COCCNC(=O)c1cccnc1Sc1cc(OC)ccc1OC,-23.48%
23,COc1ccc(OCc2cc(C(=O)N3C[C@@H](C)O[C@@H](C)C3)n[nH]2)c(Cl)c1,4.963%
24,CN1CCOC(CNCc2cnc(C(C)(C)C)s2)C1 (stereo unspecified),18.35%
25,COC(=O)c1ccc(Cn2cnc(C#N)n2)cc1,33.09%
